The values that follow come from PMC7862700, “An all-to-all approach to the identification of sequence-specific readers for epigenetic DNA modifications on cytosine”.

Assay in all cases: DAPPL (digital affinity profiling via proximity ligation, sequencing); 10 mM Tris-HCl pH 7.5, 50 mM NaCl, 1 mM DTT, 4% glycerol, room temperature, 30 min; GST-TFs on glutathione beads, 16-mer random dsDNA library, 0.1% formaldehyde crosslink after washing; high values mean tight binding
Assay [1] concerns the target T1, FEV (Homo sapiens, UniProt Q99581 1-238).
T1 sequence: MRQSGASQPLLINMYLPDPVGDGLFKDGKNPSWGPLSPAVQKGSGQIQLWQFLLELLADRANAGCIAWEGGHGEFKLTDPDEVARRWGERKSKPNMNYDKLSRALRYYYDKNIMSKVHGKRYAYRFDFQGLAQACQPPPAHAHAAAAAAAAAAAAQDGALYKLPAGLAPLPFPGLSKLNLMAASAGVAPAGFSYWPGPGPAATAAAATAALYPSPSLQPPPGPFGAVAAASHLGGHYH
The note with it: protein: recombinant; tags: N-terminal GST; dsDNA, one strand shown. The gist of the method:
(§1)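 In yeast, human transcription factors were expressed with a GST fusion, then pulled down on glutathione beads and given DNA barcodes. Pooled with a tag-only sample, they were exposed to 200 nmole of a 16-mer random double-stranded DNA library (Tris/NaCl/DTT/glycerol buffer, room temperature, 30 min), washed, crosslinked with 0.1% formaldehyde, proximity-ligated using BsaI/T4 ligase for 1 h at 37 °C, PCR-amplified and read on an Illumina NextSeq500. Each hexamer's frequency of reads for a factor, divided by the matching frequency for the tag-only sample, gives the binding signal.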

Assay [2] deals with ETV5 (Homo sapiens, UniProt P41161 1-510). The note with it: protein: recombinant; tags: N-terminal GST; dsDNA, one strand shown. Put shortly: as §1
Sequence of ETV5 (P41161 whole entry): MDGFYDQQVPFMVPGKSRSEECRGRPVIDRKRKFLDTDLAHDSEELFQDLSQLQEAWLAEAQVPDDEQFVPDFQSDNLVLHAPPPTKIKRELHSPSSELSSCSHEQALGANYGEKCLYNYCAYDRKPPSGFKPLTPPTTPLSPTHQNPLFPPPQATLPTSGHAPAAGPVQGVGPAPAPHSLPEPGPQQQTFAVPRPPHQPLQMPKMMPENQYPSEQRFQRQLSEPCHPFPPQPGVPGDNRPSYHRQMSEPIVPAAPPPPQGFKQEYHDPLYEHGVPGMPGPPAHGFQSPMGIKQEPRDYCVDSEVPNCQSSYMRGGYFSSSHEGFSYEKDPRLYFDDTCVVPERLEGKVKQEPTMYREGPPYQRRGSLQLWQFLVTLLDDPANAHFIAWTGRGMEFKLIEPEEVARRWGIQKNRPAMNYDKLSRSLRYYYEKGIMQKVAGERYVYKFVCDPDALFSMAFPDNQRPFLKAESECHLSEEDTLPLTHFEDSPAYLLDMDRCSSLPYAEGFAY
For assay [3], the target named is HSF1 (Homo sapiens, UniProt Q00613 1-529). The conditions noted are these: protein: recombinant; tags: N-terminal GST; chain copies: 3; dsDNA, one strand shown. Put shortly: as §1
Sequence of HSF1 (Q00613 whole entry): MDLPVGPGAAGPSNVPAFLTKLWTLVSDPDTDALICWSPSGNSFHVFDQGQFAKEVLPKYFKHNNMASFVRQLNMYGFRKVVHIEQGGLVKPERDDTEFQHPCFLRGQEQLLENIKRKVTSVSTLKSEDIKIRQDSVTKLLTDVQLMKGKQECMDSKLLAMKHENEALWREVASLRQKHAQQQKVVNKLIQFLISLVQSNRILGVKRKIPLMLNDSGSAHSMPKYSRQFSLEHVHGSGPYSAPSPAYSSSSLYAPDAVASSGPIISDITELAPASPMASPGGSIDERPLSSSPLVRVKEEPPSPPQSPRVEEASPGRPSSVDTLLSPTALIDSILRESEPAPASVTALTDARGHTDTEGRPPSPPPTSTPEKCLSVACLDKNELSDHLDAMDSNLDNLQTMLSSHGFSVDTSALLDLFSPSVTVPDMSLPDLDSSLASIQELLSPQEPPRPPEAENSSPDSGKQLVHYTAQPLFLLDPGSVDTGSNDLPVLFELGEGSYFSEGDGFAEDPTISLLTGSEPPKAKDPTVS
The target of assay [4] is T2, SPIC (Homo sapiens, UniProt Q8N5J4 1-248).
T2 sequence: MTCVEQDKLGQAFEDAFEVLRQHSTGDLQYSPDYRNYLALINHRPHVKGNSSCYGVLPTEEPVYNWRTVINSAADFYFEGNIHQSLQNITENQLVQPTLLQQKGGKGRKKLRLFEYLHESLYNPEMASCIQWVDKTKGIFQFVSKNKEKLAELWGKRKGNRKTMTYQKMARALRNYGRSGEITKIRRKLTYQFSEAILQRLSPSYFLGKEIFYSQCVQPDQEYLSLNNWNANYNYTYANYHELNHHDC
The note with it: protein: recombinant; tags: N-terminal GST; dsDNA, one strand shown. The gist of the method: as §1

Assay [5] deals with ELF4 (Homo sapiens, UniProt Q99607 1-663). The conditions noted are these: protein: recombinant; tags: N-terminal GST; dsDNA, one strand shown. Put shortly:
as §1

The target of assay [6] is T3, ELK4 (Homo sapiens, UniProt P28324-2 1-405).
T3 sequence: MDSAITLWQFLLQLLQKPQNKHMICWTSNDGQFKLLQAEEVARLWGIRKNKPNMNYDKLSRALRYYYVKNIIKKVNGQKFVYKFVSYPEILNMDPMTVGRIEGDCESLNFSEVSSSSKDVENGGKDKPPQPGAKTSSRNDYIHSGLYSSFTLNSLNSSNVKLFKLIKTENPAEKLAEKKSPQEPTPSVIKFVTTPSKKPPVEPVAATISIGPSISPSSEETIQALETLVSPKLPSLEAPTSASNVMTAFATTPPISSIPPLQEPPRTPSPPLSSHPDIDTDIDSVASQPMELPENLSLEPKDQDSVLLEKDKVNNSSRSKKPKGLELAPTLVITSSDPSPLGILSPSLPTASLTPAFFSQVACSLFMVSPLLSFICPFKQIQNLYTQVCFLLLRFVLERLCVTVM
The conditions noted are these: protein: recombinant; tags: N-terminal GST; dsDNA, one strand shown. The gist of the method: as §1

For assay [7], the target named is T4, ETV2 (Homo sapiens, UniProt O00321 1-342).
T4 sequence: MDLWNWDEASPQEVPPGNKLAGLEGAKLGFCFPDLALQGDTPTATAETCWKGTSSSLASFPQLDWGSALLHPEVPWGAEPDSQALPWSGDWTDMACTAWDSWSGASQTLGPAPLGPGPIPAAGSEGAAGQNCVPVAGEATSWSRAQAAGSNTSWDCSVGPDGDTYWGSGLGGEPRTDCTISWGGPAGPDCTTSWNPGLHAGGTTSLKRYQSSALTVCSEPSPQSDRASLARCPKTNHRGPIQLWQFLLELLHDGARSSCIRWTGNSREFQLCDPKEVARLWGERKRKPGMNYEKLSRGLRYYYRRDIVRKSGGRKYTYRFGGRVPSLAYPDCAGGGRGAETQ
The conditions noted are these: protein: recombinant; tags: N-terminal GST; dsDNA, one strand shown. The gist of the method: as §1

Assay [8] concerns the target T5, ELF3 (Homo sapiens, UniProt P78545 1-371).
T5 sequence: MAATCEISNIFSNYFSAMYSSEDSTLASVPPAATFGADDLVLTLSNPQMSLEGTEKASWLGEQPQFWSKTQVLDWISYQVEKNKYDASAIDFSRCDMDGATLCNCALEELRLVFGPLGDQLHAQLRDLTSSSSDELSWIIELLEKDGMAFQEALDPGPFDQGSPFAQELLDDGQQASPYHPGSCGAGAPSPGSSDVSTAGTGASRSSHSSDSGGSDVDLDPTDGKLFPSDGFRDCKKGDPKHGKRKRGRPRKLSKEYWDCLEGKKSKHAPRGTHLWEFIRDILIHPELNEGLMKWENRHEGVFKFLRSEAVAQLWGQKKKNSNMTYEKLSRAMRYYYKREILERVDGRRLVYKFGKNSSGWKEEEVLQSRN
The conditions noted are these: protein: recombinant; tags: N-terminal GST; dsDNA, one strand shown. Put shortly: as §1

The target in assay [9] is CRX (Homo sapiens, UniProt O43186 1-299). The conditions noted are these: protein: recombinant; tags: N-terminal GST; dsDNA, one strand shown. The gist of the method: as §1
Sequence of CRX (O43186 whole entry): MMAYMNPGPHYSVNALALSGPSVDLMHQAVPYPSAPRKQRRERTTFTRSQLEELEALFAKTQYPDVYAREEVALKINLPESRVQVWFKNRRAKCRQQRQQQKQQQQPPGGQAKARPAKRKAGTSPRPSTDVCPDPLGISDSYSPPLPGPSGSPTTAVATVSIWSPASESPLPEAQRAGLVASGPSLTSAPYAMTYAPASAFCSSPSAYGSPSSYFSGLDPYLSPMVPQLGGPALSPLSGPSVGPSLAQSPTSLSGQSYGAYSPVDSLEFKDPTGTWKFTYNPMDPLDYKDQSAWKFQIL
Assay [10] has as its target ETV1 (Homo sapiens, UniProt P50549 1-477). The note with it: protein: recombinant; tags: N-terminal GST; dsDNA, one strand shown. The gist of the method:
as §1

Assay [11] concerns the target T6, ERF (Homo sapiens, UniProt P50548 1-548).
T6 sequence: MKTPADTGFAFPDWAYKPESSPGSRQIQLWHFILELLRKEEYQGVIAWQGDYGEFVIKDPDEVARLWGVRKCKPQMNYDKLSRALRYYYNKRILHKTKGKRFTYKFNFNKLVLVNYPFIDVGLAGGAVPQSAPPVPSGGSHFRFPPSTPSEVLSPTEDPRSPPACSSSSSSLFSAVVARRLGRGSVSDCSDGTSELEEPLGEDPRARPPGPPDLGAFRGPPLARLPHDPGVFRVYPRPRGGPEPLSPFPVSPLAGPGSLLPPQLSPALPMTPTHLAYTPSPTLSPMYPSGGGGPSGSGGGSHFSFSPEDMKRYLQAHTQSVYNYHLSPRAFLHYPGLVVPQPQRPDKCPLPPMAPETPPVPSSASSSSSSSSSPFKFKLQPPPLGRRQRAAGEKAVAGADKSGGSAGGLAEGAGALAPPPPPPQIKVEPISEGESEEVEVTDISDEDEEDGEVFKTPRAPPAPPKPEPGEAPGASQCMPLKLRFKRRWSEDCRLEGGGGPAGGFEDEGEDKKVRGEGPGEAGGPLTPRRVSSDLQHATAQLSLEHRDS
The note with it: protein: recombinant; tags: N-terminal GST; dsDNA, one strand shown. Put shortly: as §1

The target in assay [12] is T7, ETV3L (Homo sapiens, UniProt Q6ZN32 1-361).
T7 sequence: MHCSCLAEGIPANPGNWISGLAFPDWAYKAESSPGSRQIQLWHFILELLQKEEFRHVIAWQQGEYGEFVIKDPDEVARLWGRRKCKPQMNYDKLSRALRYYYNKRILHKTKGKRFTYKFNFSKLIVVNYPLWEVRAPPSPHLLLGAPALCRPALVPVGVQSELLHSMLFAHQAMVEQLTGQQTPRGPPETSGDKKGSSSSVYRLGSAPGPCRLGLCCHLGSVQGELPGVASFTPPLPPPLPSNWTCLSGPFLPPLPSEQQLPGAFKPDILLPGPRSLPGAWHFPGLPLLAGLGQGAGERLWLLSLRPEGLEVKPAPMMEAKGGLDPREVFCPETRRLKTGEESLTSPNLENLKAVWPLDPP
The note with it: protein: recombinant; tags: N-terminal GST; dsDNA, one strand shown. The gist of the method:
as §1

For assay [13], the target named is T8, ETS2 (Homo sapiens, UniProt P15036 1-469).
T8 sequence: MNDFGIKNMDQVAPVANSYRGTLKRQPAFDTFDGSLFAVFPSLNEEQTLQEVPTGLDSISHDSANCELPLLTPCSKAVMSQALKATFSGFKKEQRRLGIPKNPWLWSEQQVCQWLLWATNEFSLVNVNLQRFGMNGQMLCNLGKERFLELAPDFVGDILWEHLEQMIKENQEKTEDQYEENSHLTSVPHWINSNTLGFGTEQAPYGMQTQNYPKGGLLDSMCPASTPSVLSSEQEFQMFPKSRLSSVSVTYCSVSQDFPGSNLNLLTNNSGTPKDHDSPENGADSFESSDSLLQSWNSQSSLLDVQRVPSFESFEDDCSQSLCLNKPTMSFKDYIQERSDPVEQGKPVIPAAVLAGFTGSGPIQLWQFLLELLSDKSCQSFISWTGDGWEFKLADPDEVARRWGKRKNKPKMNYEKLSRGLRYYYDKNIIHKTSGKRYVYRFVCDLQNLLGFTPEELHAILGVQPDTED
The conditions noted are these: protein: recombinant; tags: N-terminal GST; dsDNA, one strand shown. Put shortly: as §1

Assay [14] concerns the target T9, SPDEF (Homo sapiens, UniProt O95238 1-335).
T9 sequence: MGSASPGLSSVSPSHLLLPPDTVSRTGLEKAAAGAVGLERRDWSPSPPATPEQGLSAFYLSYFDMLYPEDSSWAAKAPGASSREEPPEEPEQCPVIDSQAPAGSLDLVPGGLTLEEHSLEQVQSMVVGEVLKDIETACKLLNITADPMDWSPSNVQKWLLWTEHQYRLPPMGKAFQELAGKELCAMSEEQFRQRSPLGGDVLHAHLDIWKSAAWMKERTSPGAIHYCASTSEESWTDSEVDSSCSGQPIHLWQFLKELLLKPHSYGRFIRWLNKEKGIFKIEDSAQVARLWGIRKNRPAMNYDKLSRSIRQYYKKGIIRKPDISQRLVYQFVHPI
The note with it: protein: recombinant; tags: N-terminal GST; dsDNA, one strand shown. Put shortly: as §1

The target of assay [15] is T10, ETV7 (Homo sapiens, UniProt Q9Y603 1-341).
T10 sequence: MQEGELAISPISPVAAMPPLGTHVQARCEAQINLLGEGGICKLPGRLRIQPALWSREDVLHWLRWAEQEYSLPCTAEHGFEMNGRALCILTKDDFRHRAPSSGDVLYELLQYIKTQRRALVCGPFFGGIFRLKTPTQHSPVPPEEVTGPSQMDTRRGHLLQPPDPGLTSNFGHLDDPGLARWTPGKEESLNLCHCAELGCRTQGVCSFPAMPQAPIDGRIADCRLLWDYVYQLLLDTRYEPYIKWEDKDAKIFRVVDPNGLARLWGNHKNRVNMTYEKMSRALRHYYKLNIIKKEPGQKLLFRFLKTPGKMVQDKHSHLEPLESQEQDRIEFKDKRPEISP
The note with it: protein: recombinant; tags: N-terminal GST; dsDNA, one strand shown. Put shortly: as §1

In assay [16] the target is T11, ELF5 (Homo sapiens, UniProt Q9UKW6-2 1-255).
T11 sequence: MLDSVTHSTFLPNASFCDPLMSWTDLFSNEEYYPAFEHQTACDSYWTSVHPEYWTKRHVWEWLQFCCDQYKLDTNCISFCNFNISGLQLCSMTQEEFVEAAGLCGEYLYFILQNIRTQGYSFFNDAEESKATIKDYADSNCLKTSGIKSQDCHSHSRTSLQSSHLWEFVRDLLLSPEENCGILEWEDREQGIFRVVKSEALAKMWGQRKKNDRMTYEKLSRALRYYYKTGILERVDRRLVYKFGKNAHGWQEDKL
The note with it: protein: recombinant; tags: N-terminal GST; dsDNA, one strand shown. Put shortly:
as §1

Assay [17] addresses T12, ETV3 (Homo sapiens, UniProt P41162-2 1-143).
T12 sequence: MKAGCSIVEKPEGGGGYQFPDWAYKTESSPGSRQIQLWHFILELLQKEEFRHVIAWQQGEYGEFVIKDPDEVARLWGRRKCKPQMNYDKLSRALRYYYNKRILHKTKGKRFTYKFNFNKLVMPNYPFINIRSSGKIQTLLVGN
The note with it: protein: recombinant; tags: N-terminal GST; dsDNA, one strand shown. Put shortly: as §1

The target in assay [18] is ETV6 (Homo sapiens, UniProt P41212 1-452). The note with it: protein: recombinant; tags: N-terminal GST; dsDNA, one strand shown. Put shortly:
as §1

Sequence of ETV6 (P41212 whole entry): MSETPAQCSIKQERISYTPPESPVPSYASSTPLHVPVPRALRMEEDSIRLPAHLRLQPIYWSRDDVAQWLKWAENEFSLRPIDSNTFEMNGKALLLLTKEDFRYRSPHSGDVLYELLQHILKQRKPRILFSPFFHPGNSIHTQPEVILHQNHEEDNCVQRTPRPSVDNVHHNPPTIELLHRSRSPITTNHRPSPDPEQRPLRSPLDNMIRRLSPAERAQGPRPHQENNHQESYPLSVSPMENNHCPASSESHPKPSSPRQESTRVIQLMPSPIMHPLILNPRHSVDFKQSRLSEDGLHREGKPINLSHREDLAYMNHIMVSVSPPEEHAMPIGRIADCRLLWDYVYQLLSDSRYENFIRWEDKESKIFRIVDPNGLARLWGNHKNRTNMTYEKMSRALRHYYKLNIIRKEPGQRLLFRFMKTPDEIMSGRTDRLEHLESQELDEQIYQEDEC
Sequence of ETV1 (P50549 whole entry): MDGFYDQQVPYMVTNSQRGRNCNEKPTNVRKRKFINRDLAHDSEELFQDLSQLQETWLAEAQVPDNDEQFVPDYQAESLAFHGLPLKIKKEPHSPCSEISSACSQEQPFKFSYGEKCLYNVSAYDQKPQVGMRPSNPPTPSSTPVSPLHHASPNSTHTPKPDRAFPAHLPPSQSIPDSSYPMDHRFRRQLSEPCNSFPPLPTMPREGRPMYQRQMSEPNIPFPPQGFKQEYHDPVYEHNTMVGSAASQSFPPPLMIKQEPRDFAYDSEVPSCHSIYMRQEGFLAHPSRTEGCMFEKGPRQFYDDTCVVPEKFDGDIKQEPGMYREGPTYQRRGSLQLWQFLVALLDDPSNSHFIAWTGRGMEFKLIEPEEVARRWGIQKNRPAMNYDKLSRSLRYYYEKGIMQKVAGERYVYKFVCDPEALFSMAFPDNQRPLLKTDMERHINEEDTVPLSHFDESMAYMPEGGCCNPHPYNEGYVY
Sequence of ELF4 (Q99607 whole entry): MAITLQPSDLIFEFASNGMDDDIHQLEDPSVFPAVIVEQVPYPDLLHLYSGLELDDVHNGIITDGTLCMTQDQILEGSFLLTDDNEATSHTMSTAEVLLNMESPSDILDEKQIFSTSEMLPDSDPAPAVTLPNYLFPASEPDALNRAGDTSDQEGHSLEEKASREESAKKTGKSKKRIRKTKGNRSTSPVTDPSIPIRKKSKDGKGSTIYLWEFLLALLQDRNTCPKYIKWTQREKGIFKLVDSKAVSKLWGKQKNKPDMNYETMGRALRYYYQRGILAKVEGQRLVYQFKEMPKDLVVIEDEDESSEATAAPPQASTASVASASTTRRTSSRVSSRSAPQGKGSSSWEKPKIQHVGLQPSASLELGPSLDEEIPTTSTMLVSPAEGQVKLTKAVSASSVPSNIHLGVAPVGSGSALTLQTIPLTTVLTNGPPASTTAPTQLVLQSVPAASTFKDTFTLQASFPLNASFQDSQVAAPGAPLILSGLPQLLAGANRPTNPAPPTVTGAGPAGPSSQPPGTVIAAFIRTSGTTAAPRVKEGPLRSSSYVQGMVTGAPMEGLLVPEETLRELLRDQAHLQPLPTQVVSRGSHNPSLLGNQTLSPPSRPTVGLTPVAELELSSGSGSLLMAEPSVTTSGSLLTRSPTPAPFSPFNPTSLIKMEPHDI

TTAATG: the binding signal in [1] was 1.12 fold enrichment (6-mer frequency, TF over GST control); in assay [2] it was 1.27 fold enrichment (6-mer frequency, TF over GST control); in [3] it was 1.89 fold enrichment (6-mer frequency, TF over GST control); in [4] it was 1.24 fold enrichment (6-mer frequency, TF over GST control); in assay [5] it was 1.26 fold enrichment (6-mer frequency, TF over GST control); in assay [6], 1.21 fold enrichment (6-mer frequency, TF over GST control). Further, the binding signal in assay [7] was 1.31 fold enrichment (6-mer frequency, TF over GST control); in assay [8], 1.21 fold enrichment (6-mer frequency, TF over GST control); in [9] it was 2.75 fold enrichment (6-mer frequency, TF over GST control); in assay [10], 1.29 fold enrichment (6-mer frequency, TF over GST control); in [11] it was 1.05 fold enrichment (6-mer frequency, TF over GST control); in assay [12] it was 1.19 fold enrichment (6-mer frequency, TF over GST control). Further, the binding signal was 1.2 fold enrichment (6-mer frequency, TF over GST control) in assay [13]; 1.19 fold enrichment (6-mer frequency, TF over GST control) in [14]; 1.26 fold enrichment (6-mer frequency, TF over GST control) in assay [15]; 1.19 fold enrichment (6-mer frequency, TF over GST control) in [16]; 1.21 fold enrichment (6-mer frequency, TF over GST control) in [17]; 1.19 fold enrichment (6-mer frequency, TF over GST control) in [18].
